# PubChem BioAssay (NCATS)
# “And” between values parts separate entries of the source, which are not always exact repeats. Equal entries are not always repeated. A number with no mark means an inactive call. Results filed as inconclusive are left out. Entries that show only a call come without a potency. The source made the active and inactive calls. Unless noted, calls follow the shape of the dose curve; as a rule, active = well fitted curve in the direction sought with a large enough effect; inconclusive = small, poorly fitted or top-dose-only effect, or another doubt; inactive = no such curve, though single readings can be large; an effect the other way counts as inactive or inconclusive.
# Legend:
# [1] = qHTS assay for small molecule activators of the p53 signaling pathway (AID 651743; active = well fitted activation curve with a large enough effect in the signal ratio, not every such curve was filed as active; the % refers to the signal ratio); conditions: HCT-116 p53RE-bla, beta-lactamase FRET ratio, 16 h; active compounds read high
# In short: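 Read-out is fluorescence intensity from the LiveBLAzer B/G FRET substrate, added for 2 hours at room temperature after HCT-116 p53RE-bla cells had been incubated with compounds for 16 hours at 37 C.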
# [2] = target: Tumor necrosis factor (Homo sapiens) (UniProt P01375); test: qHTS assay to identify small molecules that stimulate Tumor Necrosis Factor-alpha (TNF-alpha) secretion (AID 651757; active = well fitted curve in the direction sought with a large enough effect in the signal ratio; the % refers to the signal ratio); conditions: Human cells, HTRF 665/615 ratio; series mostly up to 92.2 µM
# Tumor necrosis factor (Homo sapiens), sequence (P01375 whole entry, looked up): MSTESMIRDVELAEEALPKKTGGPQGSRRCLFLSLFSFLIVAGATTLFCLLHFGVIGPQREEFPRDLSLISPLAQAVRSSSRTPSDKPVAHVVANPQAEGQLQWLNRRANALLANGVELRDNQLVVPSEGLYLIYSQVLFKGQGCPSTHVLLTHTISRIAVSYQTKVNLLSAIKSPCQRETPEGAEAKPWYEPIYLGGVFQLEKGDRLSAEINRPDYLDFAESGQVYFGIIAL
# In short: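 THP-1 cells (3000/well) exposed to compounds 17 hrs at 37 C. Secreted TNF-alpha detected by HTRF with cryptate- and XL665-labeled anti-TNF-alpha antibodies after 3 hr at room temperature.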
# [3] = qHTS assay for environmental chemicals that activate the Aryl hydrocarbon Receptor (AhR) signaling pathway (AID 651777); conditions: 1A2-DRE human hepatoma cells, luciferase, 24 h; active compounds read high; also: nearly all actives have a fitted effect of over 15% in size
# In short: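 Human hepatoma 1A2-DRE cells stably carrying a DRE/CYP1A2 promoter–luciferase reporter, 1,200 cells/well, exposed to compound 24 hr at 37 C. Luciferase read by One-Glo luminescence after 30 min at room temperature; increased signal marks AhR activation.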
# [4] = target: Peroxisome proliferator-activated receptor alpha (Homo sapiens) (UniProt Q07869); test: qHTS assay for small molecule agonists of the peroxisome proliferator-activated receptor alpha (PPARalpha) signaling pathway (AID 651778); conditions: PathHunter PPARalpha complementation, chemiluminescence, 6 h; max response: active compounds read high
# Peroxisome proliferator-activated receptor alpha (Homo sapiens), sequence (Q07869 whole entry, looked up): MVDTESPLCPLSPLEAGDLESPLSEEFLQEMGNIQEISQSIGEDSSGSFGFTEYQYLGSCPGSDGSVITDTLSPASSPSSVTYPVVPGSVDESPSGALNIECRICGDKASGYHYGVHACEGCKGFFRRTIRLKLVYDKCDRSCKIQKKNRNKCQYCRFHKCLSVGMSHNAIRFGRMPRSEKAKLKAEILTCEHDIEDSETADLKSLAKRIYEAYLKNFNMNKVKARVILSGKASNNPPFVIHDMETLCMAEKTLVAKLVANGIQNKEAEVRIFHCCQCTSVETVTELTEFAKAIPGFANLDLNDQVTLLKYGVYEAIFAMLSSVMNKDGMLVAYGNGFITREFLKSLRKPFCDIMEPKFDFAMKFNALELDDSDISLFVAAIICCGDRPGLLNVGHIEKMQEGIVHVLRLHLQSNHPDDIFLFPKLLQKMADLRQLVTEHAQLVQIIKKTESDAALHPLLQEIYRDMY
# In short: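 Chemiluminescence from complemented enzyme reported PPARalpha activation in cells after 6 hr of compound treatment at 37 C. The detection reagent was incubated for 60 min at room temperature, and compounds were scored as agonists.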
# [5] = qHTS for compounds that reverse cellular toxicity of Amyloid beta (A-beta) peptide in yeast: LOPAC Validation Assay (AID 720559); conditions: yeast expressing A-beta; series mostly up to 46.1 µM
# In short: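 Activity is expressed relative to DMSO and an equimolar ferric chloride/clioquinol mix. Compounds were pinned into medium with A-beta-expressing yeast, grown 48 hr at 30 C, then read by absorbance at 600 nm.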
# [6] = qHTS for Activators of Parkin Expression: LOPAC Validation Assay (NLuc Reporter) (AID 720572); conditions: Parkin promoter NanoLuc reporter cells, luminescence, percent of positive control, DMSO as zero; series mostly up to 46.1 µM
# In short: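 Parkin promoter-driven FLuc/NLuc neuronal reporter cells; 24 h plating, 7-pt dose response, 24 h at 37 C/5% CO2; FLuc then NanoLuc reagent, 10 min each, luminescence; DMSO/positive control normalized.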
# [7] = qHTS for Activators of Parkin Expression: LOPAC Validation Assay (FLuc Reporter) (AID 720573); conditions: Cell line, PRKN promoter firefly luciferase reporter, vehicle wells = 0, positive control = 100%; series mostly up to 46.1 µM
# In short: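 A neuronal cell line harbouring FLuc and NLuc reporters behind the Parkin promoter was exposed to compounds for 24 h. Firefly luciferase signal, measured after 10 min with detection reagent, was scaled to DMSO and positive-control wells.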
# [8] = qHTS assay for small molecule agonists of the antioxidant response element (ARE) signaling pathway (AID 651741; active = well fitted activation curve with a large enough effect in the signal ratio; the % refers to the signal ratio); conditions: HepG2 ARE-bla reporter, beta-lactamase FRET ratio, 16 h; series mostly up to 96 µM
# In short: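 Quantitative HTS in HepG2 cells stably expressing an ARE-beta-lactamase reporter; 16 h compound exposure at 37 C, followed by 2 h room-temperature incubation with LiveBLAzer B/G FRET substrate and fluorescence measurement.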
# [9] = target: Nuclear receptor ROR-gamma (Homo sapiens) (UniProt P51449); test: qHTS assay for small molecule antagonists of the retinoid-related orphan receptor gamma (ROR-gamma) signaling pathway (AID 651802); conditions: ROR-gamma antagonist cell reporter assay; series mostly up to 92.2 µM; also: nearly all actives have a fitted effect of over 60% in size; also: potency is read from the fitted curve at half-maximal effect
# Nuclear receptor ROR-gamma (Homo sapiens), sequence (P51449 whole entry, looked up): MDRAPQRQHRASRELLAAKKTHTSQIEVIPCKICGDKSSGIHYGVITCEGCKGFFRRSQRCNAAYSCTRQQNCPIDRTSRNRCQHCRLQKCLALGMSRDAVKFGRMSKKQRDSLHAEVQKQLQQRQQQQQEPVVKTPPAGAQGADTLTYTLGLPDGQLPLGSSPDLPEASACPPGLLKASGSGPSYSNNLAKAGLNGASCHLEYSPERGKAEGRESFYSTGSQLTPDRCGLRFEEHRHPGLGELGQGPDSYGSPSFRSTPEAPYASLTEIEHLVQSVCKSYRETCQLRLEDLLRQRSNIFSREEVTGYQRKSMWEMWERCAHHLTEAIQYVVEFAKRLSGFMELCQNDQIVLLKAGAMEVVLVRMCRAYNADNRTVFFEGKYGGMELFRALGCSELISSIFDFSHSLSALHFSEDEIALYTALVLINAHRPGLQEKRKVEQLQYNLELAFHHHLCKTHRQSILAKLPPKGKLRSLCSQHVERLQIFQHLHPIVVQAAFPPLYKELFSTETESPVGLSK
# In short: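 CHO cells with TET-inducible ROR-gamma and RORE-luciferase reporter, dosed then doxycycline-induced. After 16 h at 37C, One-Glo luminescence read; decreased signal indicates antagonism.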
# [10] = qHTS assay for small molecule activators of the nuclear factor-kappa B (NF-kB) signaling pathway (AID 651749; active = well fitted activation curve with a large enough effect in the signal ratio; the % refers to the signal ratio); conditions: NF-kB-bla ME-180 cells, beta-lactamase FRET ratio, 16 h; active compounds read high
# In short: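 Readout: beta-lactamase reporter driven by an NF-kB response element, detected fluorescently as loss of FRET. Cells were the ME-180 line, treated 16 hr at 37C with pin-transferred compound.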
# [11] = qHTS assay for small molecule disruptors of the mitochondrial membrane potential - 1 hr assay (AID 651754; calls by dose curve; also: nearly all actives have a fitted effect of over 35% in size; also: potency is read from the fitted curve at half-maximal effect); conditions: series mostly up to 92.2 µM
# In short: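 HepG2 cells, attached overnight, were exposed to compound for 1 hr at 37C, then stained 30 min with a potentiometric dye. Ratio of red aggregate (590nm) to green monomer (535nm) fluorescence reports membrane potential; collapse shifts signal toward green.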
# [12] = qHTS assay for small molecule disruptors of the mitochondrial membrane potential - 5 hr assay (AID 651755; calls by dose curve; also: nearly all actives have a fitted effect of over 40% in size; also: potency is read from the fitted curve at half-maximal effect); conditions: JC-1-type ratio dye; series mostly up to 92.2 µM
# In short: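 HepG2, 2,000 cells/well, overnight attach; cpd or DMSO 5 hr, 37C/5% CO2; Mito-MPS 30 min 37C; fluor 490/535 + 540/590 nm.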
# [13] = Cell Proliferation Assay against the TMD8 Cell Line (Caspase readout at 8 hrs) (AID 651713); conditions: TMD8 lymphoma cells, caspase activation luminescence; series mostly up to 46.1 µM; also: potency is read from the fitted curve at half-maximal effect
# In short: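 TMD8 cells in RPMI plus 5% FBS were treated with compound for 8 h at 37C. Caspase 3/7 activation was read by Caspase-Glo luminescence. Percent activity was scaled from DMSO (0%) to 9.2 uM bortezomib final (100%).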
# [14] = target: Tyrosine-protein kinase Yes (Homo sapiens) (UniProt P07947); test: qHTS for small molecule inhibitors of Yes1 kinase: Primary Screen (AID 686947); conditions: Yes1 kinase biochemical qHTS inhibition; series mostly up to 76.9 µM; also: nearly all actives have a fitted effect of over 60% in size
# Tyrosine-protein kinase Yes (Homo sapiens), sequence (P07947 whole entry, looked up): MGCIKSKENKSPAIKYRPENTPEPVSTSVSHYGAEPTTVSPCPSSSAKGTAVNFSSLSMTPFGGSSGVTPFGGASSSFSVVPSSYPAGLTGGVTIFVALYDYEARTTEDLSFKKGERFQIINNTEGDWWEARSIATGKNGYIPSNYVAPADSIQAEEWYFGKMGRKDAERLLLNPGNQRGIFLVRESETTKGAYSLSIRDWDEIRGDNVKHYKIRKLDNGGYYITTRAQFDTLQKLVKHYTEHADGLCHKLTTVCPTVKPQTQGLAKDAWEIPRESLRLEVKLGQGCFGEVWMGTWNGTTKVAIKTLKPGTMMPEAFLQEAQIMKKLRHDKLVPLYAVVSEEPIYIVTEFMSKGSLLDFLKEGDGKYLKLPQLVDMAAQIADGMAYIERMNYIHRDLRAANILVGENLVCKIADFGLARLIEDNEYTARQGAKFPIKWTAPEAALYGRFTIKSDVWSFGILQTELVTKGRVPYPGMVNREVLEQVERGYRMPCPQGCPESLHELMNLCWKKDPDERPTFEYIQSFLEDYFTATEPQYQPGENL
# In short: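 Yes1 (4 nM) preincubated 20 min with compound, then 60 min room-temperature reaction with 0.1 mM ATP and 0.3 mg/mL poly(E4Y) in pH 7.5 Tris, 10 mM MgCl2. ADP measured by ADP-Glo luminescence, normalised to enzyme/no-enzyme controls.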
# [15] = qHTS for small molecule inhibitors of Yes1 kinase: Counter Assay (AID 686950); conditions: series mostly up to 76.9 µM;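 also: no kinase present so only ADP-Glo detection of a fixed ADP amount is tested; luminescence from ADP-Glo reporting ADP in a fixed ATP and ADP mixture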
# In short: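 Luminescence read-out from ADP-Glo quantifies a fixed ADP amount (0.02 mM ADP with 0.08 mM ATP) after 60 min at room temperature; signal is normalized between DMSO wells with ATP/ADP and with 0.1 mM ATP alone.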
# [16] = target: Arylsulfatase A (Homo sapiens) (UniProt P15289); test: qHTS screen for enhancers of Arylsulfatase A (ASA1): LOPAC Validation Assay (AID 720538); conditions: ASA enzyme activity, LOPAC qHTS enhancer assay; series mostly up to 57.5 µM
# Arylsulfatase A (Homo sapiens), sequence (P15289 whole entry, looked up): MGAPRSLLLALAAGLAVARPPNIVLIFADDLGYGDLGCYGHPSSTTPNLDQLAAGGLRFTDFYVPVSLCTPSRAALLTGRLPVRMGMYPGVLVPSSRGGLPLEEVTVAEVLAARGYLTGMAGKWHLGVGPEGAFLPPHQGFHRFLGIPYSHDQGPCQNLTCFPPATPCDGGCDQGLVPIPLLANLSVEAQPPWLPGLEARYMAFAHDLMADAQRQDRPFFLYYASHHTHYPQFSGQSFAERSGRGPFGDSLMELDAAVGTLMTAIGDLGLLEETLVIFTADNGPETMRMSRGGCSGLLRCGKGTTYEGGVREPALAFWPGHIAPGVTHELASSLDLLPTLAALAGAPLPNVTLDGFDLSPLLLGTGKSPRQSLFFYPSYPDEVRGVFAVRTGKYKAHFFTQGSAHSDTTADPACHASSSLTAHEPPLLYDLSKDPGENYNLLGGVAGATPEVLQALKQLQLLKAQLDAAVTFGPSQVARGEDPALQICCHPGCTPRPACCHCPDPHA
# In short: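 First, ASA-I179S fibroblasts from an MLD patient adhered for 6 hrs. Next, compounds were added for 48h. Then pNCS substrate (0.5mM final) with lysis buffer reacted 14h at room temperature before NaOH stop and fluorescence measurement.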
structure (smiles),measurement,setting,value
CC(=O)[C@H]1CC[C@H]2[C@@H]3CCC4=CC(=O)CC[C@]4(C)[C@H]3CC[C@]12C,activation,[1],-1.4% and -5.04% and -4.98%
same,outcome,[2],inactive
same,activation,[3],0.0693% and 1.75% and -2.26%
same,max response,[4],1.94% and -2.09% and -1.65%
same,outcome,[5],inactive
same,outcome,[6],inactive
same,outcome,[7],inactive
O=C(O)c1cc(=O)[nH]c(=O)[nH]1,Potency,[8],inactive
same,activation,[1],-1.01%
same,outcome,[2],inactive
same,activation,[3],0.283%
same,max response,[4],-0.877%
same,Potency,[9],inactive
C[C@]12C=CC(=O)C=C1CC[C@@H]1[C@@H]2C(=O)C[C@@]2(C)[C@H]1CC[C@]2(O)C(=O)CO,activation,[10],1.39%
same,Potency,[11],inactive
same,Potency,[12],inactive
same,outcome,[2],inactive
same,activation,[3],-0.111%
same,max response,[4],-2.07%
same,Potency,[9],inactive
COc1cc2nc(N3CCCN(C)CC3)nc(NC3CCN(Cc4ccccc4)CC3)c2cc1OC,Potency,[13],26.4 µM (active)
same,outcome,[14],inactive
same,outcome,[15],inactive
same,outcome,[16],inactive
same,outcome,[5],inactive
same,outcome,[6],inactive
same,outcome,[7],inactive
O=C(O)C1CCCN(CCC=C(c2ccccc2)c2ccccc2)C1 (centres undefined),outcome,[5],inactive
same,outcome,[6],inactive
same,outcome,[7],inactive
COc1cc2ncnc(Nc3cccc(Cl)c3)c2cc1OC,outcome,[16],inactive
same,outcome,[5],inactive
same,outcome,[6],inactive
same,outcome,[7],inactive
NC(=O)c1ccc2[nH]ccc2c1,outcome,[5],inactive
same,outcome,[6],inactive
same,outcome,[7],inactive
N[C@@H](Cc1ccc(O)c(O)c1)C(=O)O,activation,[10],0.678%
same,activation,[3],2.04%
same,max response,[4],-1.63%
same,outcome,[16],inactive
same,outcome,[5],inactive
same,outcome,[6],inactive
same,outcome,[7],inactive
CC(=O)Oc1ccccc1C(=O)Nc1ncc([N+](=O)[O-])s1,activation,[10],-1.07%
same,max response,[4],-4.4%
Cc1c(-c2ccc(O)cc2)n(Cc2ccc(OCCN3CCCCCC3)cc2)c2ccc(O)cc12,outcome,[14],inactive
same,outcome,[15],inactive
CN(C)c1ccc(C(=C2C=CC(=[N+](C)C)C=C2)c2ccc(N(C)C)cc2)cc1,Potency,[11],0.668 µM (active)
same,Potency,[12],1.19 µM (active)
same,activation,[3],-11.2% and -3.03%
same,max response,[4],-11.8% and -11.3%
same,Potency,[9],2.37 µM (active)
Nc1nc(N)c2nc(CNc3ccc(C(=O)NC(CCC(=O)O)C(=O)O)cc3)cnc2n1 (centres undefined),activation,[3],-4.32%
same,max response,[4],-1.16%
same,outcome,[5],inactive
same,outcome,[6],inactive
same,outcome,[7],inactive
CC(C)C[C@H](NC(=O)[C@H](CCc1ccccc1)NC(=O)CN1CCOCC1)C(=O)N[C@@H](Cc1ccccc1)C(=O)N[C@@H](CC(C)C)C(=O)[C@@]1(C)CO1,outcome,[14],inactive
same,outcome,[15],inactive
Cc1ccc(S(=O)(=O)N[C@@H](Cc2ccccc2)C(=O)CCl)cc1,outcome,[16],inactive
same,outcome,[5],inactive
same,outcome,[6],inactive
same,outcome,[7],inactive
CC1=C(C(=O)O)N2C(=O)[C@@H](NC(=O)C(N)c3ccccc3)[C@H]2SC1 (some centres undefined),outcome,[16],inactive
same,outcome,[5],inactive
same,outcome,[6],inactive
same,outcome,[7],inactive
NC(=O)c1cccc(N)c1,outcome,[16],inactive
same,outcome,[5],inactive
same,outcome,[6],inactive
same,outcome,[7],inactive
OCc1ccc(-c2nn(Cc3ccccc3)c3ccccc23)o1,outcome,[16],inactive
same,outcome,[5],inactive
same,outcome,[6],inactive
same,outcome,[7],inactive
CCN1CCCC1CNC(=O)c1cc(S(N)(=O)=O)ccc1OC (centres undefined),outcome,[16],inactive
same,outcome,[5],inactive
same,outcome,[6],inactive
same,outcome,[7],inactive
CCN(CC)CC#CCOC(=O)C(O)(c1ccccc1)C1CCCCC1 (centres undefined),outcome,[16],inactive
same,outcome,[5],inactive
same,outcome,[6],inactive
same,outcome,[7],inactive
Cc1nnc(C(=O)NC(C)(C)c2nc(C(=O)NCc3ccc(F)cc3)c(O)c(=O)n2C)o1,outcome,[14],inactive
same,outcome,[15],inactive
O=S(=O)(c1cccc2cnccc12)N1CCCNCC1,outcome,[14],inactive
same,outcome,[15],inactive
COc1cc([C@@H]2c3cc4c(cc3[C@H](O)[C@H]3COC(=O)[C@H]23)OCO4)cc(OC)c1OC,outcome,[14],inactive
same,outcome,[15],inactive
CNC(=O)c1cc(Oc2ccc(NC(=O)Nc3ccc(Cl)c(C(F)(F)F)c3)cc2)ccn1,outcome,[15],inactive
CCCCS(=N)(=O)CCC(N)C(=O)O (centres undefined),outcome,[16],inactive
same,outcome,[5],inactive
same,outcome,[6],inactive
same,outcome,[7],inactive
CC1CC2C3CCC4=CC(=O)C=C[C@]4(C)[C@@]3(F)[C@@H](O)C[C@]2(C)[C@@]1(O)C(=O)CO (some centres undefined),outcome,[16],inactive
same,outcome,[5],inactive
same,outcome,[6],inactive
same,outcome,[7],inactive
CC(C)NCC(O)c1ccc(NS(C)(=O)=O)cc1 (centres undefined),outcome,[16],inactive
same,outcome,[5],inactive
same,outcome,[6],inactive
same,outcome,[7],inactive
CC(=O)CC(c1ccccc1)c1c(O)c2ccccc2oc1=O (centres undefined),max response,[4],-0.925%
